From PubChem BioAssay (Tox21)
Several values for one entry are separate records, joined by “and”; a condition that tells them apart may be missing. Identical values can stand only once. Records with an inconclusive call do not appear. A call without a number means that no potency is given here. Some structures have more than one record in an assay (separate samples or runs), and their calls can disagree. Activity calls are given as the source filed them. Unless noted, calls follow the shape of the full dose curve.

Key:
[1] = Nuclear factor erythroid 2-related factor 2/antioxidant responsive element (Nrf2/ARE) small molecule agonists: qHTS cell viability counter screen in human keratinocytes (AID 1919968; active = well fitted curve in the direction sought with a large enough effect in the repeat runs; an effect the other way counts as inactive or inconclusive; also: nearly all actives have a fitted effect of over 55% in size; also: potency is read from the fitted curve at half-maximal effect)
Summary of the method: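 Parallel cytotoxicity read: KeratinoSens HaCaT cells, compound treatment 23 h, viability by CellTiter-Fluor fluorescence 1 h post-reagent.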

[2] = Nuclear factor erythroid 2-related factor 2/antioxidant responsive element (Nrf2/ARE) small molecule agonists: luciferase reporter gene qHTS assay in human keratinocytes (AID 1919969); also: nearly all actives have a fitted effect of over 35% in size; also: potency is read from the fitted curve at half-maximal effect
[3] = molecular target: Gonadotropin-releasing hormone receptor (Homo sapiens) (UniProt P30968); assay: Human gonadotropin-releasing hormone receptor (GnRHR) small molecule agonists, calcium flux assay in GnRHR-HEK293 cells (AID 1920063); also: nearly all actives have a fitted effect of over 35% in size
Summary of the method: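 Calcium flux, agonist mode, human GnRHR stably integrated in HEK293; dye 1 h at 37 C before compound; Ex/Em=480/540 kinetic read, 3 min; 15 concentrations, triplicate.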

[4] = molecular target: KiSS-1 receptor (Homo sapiens) (UniProt Q969F8); assay: Human kisspeptin (KISS1R) small molecule agonists, calcium flux assay in KISS1R-HEK293 cells (AID 1920064; active = well fitted curve in the direction sought with a large enough effect in the repeat runs; an effect the other way counts as inactive or inconclusive)
Summary of the method: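 Triplicate 15-concentration series were applied to dye-loaded human KISS1R HEK293 cells, and agonist-evoked calcium fluorescence was captured for 3 min.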

[5] = G protein-coupled receptor (GPCR) small molecule agonists, calcium flux assay: HEK293 wild type cell line counter screen (AID 1920065)
Summary of the method: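 Non-specific calcium responders were flagged by adding DMSO-dissolved compounds to dye-loaded cells and reading 480/540 nm fluorescence each second for 3 min; ATP served as positive control.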

[6] = p53 small molecule agonists, cell-based qHTS assay with human liver microsomes (AID 1963577);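 also: p53 response element beta-lactamase reporter cells with liver microsomes plus NADPH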
Summary of the method: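 Reporter activation was measured by LiveBLAzer fluorescence intensity in p53RE-bla cells, which had been exposed to compounds for 16 h at 37 C alongside 0.5 mg/mL human liver microsomes and 0.5 mg/mL NADPH (final concentrations).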

[7] = p53 small molecule agonists, cell-based qHTS assay with rat liver microsomes (AID 1963578)
Summary of the method: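 Compound in DMSO added to p53RE-bla cells 5 h post-plating; rat microsomes/NADPH 0.5 mg/mL final; 16 h, 37 C; LiveBLAzer 2 h RT.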

[8] = p53 small molecule agonists, cell-based qHTS assay with human liver microsomes: qHTS cell viability counter screen (AID 1963579); also: nearly all actives have a fitted effect of over 45% in size; also: potency is read from the fitted curve at half-maximal effect
Summary of the method: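 HLM-supplemented (0.5 mg/mL final) and NADPH-supplemented (0.5 mg/mL final) p53RE-bla cultures, 4,000 cells per well, were dosed with compounds in DMSO for 16 h at 37 C; luminescent ATP detection (CellTiter-Glo, 30 min, room temperature) quantified surviving cells.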

[9] = p53 small molecule agonists, cell-based qHTS assay with rat liver microsomes: qHTS cell viability counter screen (AID 1963580); also: nearly all actives have a fitted effect of over 45% in size; also: potency is read from the fitted curve at half-maximal effect
Summary of the method: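 Cytotoxicity counter screen: intracellular ATP measured by CellTiter-Glo luminescence in the same wells as the beta-lactamase reporter read, on HCT-116 p53RE-bla cells exposed 16 h at 37 C to compounds with rat liver microsomes and NADPH, each 0.5 mg/mL final.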

[10] = p53 small molecule agonists, cell-based qHTS assay: qHTS cell viability counter screen (AID 1963581); also: nearly all actives have a fitted effect of over 45% in size; also: potency is read from the fitted curve at half-maximal effect
Summary of the method: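 Multiplexed with the reporter read, a CellTiter-Glo step (30 min, room temperature) gauges ATP-based viability of HCT-116 p53RE-bla cells after 16 h compound incubation at 37 C.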

[11] = p53 small molecule agonists, cell-based qHTS assay (AID 1963582; active = well fitted activation curve with a large enough effect in the signal ratio in the repeat runs, not every such curve was filed as active; the % refers to the signal ratio)
Summary of the method: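 Beta-lactamase reporter cells (p53RE-bla) treated with compounds for 16 h at 37 C; FRET substrate, 2 h, room temperature; fluorescence intensity.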

[12] = molecular target: 5-hydroxytryptamine receptor 2A (Homo sapiens) (UniProt P28223); assay: 5-hydroxytryptamine receptor 2A (HTR2A) small molecule antagonists, cell-based qHTS assay (AID 1963586); also: nearly all actives have a fitted effect of over 45% in size
Summary of the method: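 CHO cells stably expressing human HTR2A were plated for 18 h at 37 C, then loaded with calcium dye for 1 h. Compounds were preincubated 5 min at room temperature before DOI (4 nM solution) was added. Kinetic fluorescence was read for 3 min.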

[13] = molecular target: 5-hydroxytryptamine receptor 2A (Homo sapiens) (UniProt P28223); assay: 5-hydroxytryptamine receptor 2A (HTR2A) small molecule agonists, cell-based qHTS assay (AID 1963587); also: nearly all actives have a fitted effect of over 30% in size
Summary of the method: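 CHO cells stably expressing human HTR2A, plated 18 h, loaded with calcium dye 1 h at 37 C. Agonist mode: compounds added and intracellular calcium fluorescence recorded kinetically for 2 min at 1 sec intervals.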

[14] = molecular target: Muscarinic acetylcholine receptor M1 (Homo sapiens) (UniProt P11229); assay: Cholinergic receptor muscarinic 1 (CHRM1) small molecule antagonists, cell-based qHTS assay (AID 1963588); also: nearly all actives have a fitted effect of over 40% in size
Summary of the method: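 Compounds were tested at 15 concentrations in three independent runs. Dye-loaded CHRM1-CHO cells were exposed 5 min at room temperature before stimulation by acetylcholine added at 50nM. Intracellular calcium was read kinetically on FDSS for 3 min.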

[15] = molecular target: Muscarinic acetylcholine receptor M1 (Homo sapiens) (UniProt P11229); assay: Cholinergic receptor muscarinic 1 (CHRM1) small molecule agonists, cell-based qHTS assay (AID 1963589); also: nearly all actives have a fitted effect of over 35% in size
Summary of the method: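 qHTS, 15-point titration, 3 independent runs: compounds pin-transferred onto dye-loaded CHRM1-CHO cells (human M1), calcium fluorescence followed every second to detect agonism.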

[16] = cAMP Responsive Elements (CRE) small molecule agonists, cell-based qHTS assay (AID 1963590)
Summary of the method: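 Quantitative HTS for CRE agonists: HEK 293T CRE-bla cells, overnight plating, 3 h compound incubation at 37 C/5% CO2, then 2 h room-temperature LiveBLAzer B/G FRET substrate loading.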

[17] = cAMP Responsive Elements (CRE) small molecule antagonists, cell-based qHTS assay (AID 1963591; active = well fitted inhibition curve with a large enough effect in the signal ratio in the repeat runs, not every such curve was filed as active; the % refers to the signal ratio)
Summary of the method: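 Fluorescence intensity from cleaved LiveBLAzer B/G substrate (2 h, room temperature) quantified CRE-bla activity in HEK 293T cells exposed 3 h to compound with 0.25 uM final NKH477.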

[18] = molecular target: Beta-2 adrenergic receptor (Homo sapiens) (UniProt P07550); assay: Adrenergic beta2 receptor (ADRB2) small molecule antagonists, cell-based qHTS assay (AID 1963592); also: series mostly up to about 92 µM; nearly all actives have a fitted effect of over 50% in size
Summary of the method: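 Assay format: CHO-ADRB2 cells, 18-20hr seeding at 37C/5% CO2, then compound plus 1nM isoproterenol agonist mix for 0.5hr RT. Homogeneous time-resolved fluorescence cAMP detection after 1hr, expressed as 665/615 nm ratio.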

[19] = molecular target: D(2) dopamine receptor (Homo sapiens) (UniProt P14416); assay: Dopamine D2 receptor (DRD2) small molecule agonists, cell-based qHTS assay (AID 1963594); also: nearly all actives have a fitted effect of over 35% in size
Summary of the method: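 HEK293 cells stably expressing human DRD2, pre-treated with PDE inhibitor Ro20-1724 (0.1 mM final) and compound 10 min at room temperature, then stimulated with NKH477 (200nM […]) for 30 min. cAMP read by HTRF (665/620 nm).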

[20] = molecular target: D(2) dopamine receptor (Homo sapiens) (UniProt P14416); assay: Dopamine D2 receptor (DRD2) small molecule antagonists, cell-based qHTS assay (AID 1963595; active = well fitted inhibition curve with a large enough effect in the signal ratio in the repeat runs, with a control signal flat; the % refers to the signal ratio)
Summary of the method: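 Human DRD2 antagonist qHTS measuring cAMP by HTRF. The cells are exposed to compound for 10 min, then to NKH477 (200 nM) and quinpirole (12 nM) for 30 min at RT, with Ro20-1724 (0.1 mM) present throughout.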

Chain of KiSS-1 receptor (Homo sapiens) (Q969F8 whole entry, looked up): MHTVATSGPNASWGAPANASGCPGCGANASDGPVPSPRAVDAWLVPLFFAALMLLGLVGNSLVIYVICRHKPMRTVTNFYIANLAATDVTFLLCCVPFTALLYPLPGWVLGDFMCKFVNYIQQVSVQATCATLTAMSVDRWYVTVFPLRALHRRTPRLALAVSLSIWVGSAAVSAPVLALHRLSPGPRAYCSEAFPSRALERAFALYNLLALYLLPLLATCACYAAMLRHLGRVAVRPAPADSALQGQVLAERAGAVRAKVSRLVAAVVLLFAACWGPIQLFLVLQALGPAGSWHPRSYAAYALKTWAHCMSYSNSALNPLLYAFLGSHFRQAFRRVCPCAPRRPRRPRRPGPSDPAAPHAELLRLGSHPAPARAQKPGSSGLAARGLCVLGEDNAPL
Chain of Muscarinic acetylcholine receptor M1 (Homo sapiens) (P11229 whole entry, looked up): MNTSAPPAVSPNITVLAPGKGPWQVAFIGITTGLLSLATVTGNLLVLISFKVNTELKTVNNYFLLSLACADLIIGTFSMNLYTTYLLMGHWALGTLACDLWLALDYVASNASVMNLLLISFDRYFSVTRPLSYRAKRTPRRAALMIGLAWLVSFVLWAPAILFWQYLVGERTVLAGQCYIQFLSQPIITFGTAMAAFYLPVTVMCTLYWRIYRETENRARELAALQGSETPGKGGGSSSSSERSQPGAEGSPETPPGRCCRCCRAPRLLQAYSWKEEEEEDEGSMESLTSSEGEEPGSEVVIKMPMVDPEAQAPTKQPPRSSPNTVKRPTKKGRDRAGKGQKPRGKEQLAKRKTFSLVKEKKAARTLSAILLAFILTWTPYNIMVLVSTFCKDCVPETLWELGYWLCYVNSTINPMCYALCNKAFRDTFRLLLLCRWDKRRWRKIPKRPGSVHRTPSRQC
Chain of Beta-2 adrenergic receptor (Homo sapiens) (P07550 whole entry, looked up): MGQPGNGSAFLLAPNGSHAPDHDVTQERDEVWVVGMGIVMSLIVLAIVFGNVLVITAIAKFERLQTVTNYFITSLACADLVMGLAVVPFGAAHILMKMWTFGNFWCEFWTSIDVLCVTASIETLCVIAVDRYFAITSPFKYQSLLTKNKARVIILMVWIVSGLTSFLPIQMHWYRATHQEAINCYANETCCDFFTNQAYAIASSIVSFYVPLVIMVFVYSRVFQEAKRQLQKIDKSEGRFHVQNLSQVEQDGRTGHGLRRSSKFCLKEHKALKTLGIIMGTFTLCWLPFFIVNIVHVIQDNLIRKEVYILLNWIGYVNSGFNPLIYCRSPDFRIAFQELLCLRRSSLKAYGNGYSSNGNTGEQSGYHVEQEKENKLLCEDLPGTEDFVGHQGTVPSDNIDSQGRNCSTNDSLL
Chain of D(2) dopamine receptor (Homo sapiens) (P14416 whole entry, looked up): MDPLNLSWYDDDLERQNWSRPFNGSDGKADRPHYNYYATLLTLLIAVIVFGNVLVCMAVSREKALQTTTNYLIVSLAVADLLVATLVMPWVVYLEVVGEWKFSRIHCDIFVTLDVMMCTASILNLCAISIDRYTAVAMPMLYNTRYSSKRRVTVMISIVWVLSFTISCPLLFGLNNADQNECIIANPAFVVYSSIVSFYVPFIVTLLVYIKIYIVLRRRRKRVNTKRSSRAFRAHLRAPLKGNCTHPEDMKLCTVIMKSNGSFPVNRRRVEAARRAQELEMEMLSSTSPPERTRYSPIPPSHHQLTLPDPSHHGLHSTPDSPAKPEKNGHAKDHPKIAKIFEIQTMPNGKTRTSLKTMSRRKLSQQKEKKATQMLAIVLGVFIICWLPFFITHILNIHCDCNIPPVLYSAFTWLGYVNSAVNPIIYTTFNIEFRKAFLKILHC
Chain of 5-hydroxytryptamine receptor 2A (Homo sapiens) (P28223 whole entry, looked up): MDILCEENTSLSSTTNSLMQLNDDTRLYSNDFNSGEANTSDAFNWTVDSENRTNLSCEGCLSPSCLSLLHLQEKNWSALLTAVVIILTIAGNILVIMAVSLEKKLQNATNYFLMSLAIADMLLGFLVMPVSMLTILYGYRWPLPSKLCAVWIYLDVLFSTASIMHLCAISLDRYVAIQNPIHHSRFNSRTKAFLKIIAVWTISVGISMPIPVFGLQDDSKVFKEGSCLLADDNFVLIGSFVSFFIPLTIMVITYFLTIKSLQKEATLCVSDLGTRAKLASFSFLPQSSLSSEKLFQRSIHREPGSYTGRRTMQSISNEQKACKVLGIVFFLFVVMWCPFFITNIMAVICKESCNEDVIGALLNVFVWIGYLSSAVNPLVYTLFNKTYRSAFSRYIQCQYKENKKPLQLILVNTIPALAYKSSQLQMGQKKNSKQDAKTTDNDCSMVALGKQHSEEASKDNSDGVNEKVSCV
Chain of Gonadotropin-releasing hormone receptor (Homo sapiens) (P30968 whole entry, looked up): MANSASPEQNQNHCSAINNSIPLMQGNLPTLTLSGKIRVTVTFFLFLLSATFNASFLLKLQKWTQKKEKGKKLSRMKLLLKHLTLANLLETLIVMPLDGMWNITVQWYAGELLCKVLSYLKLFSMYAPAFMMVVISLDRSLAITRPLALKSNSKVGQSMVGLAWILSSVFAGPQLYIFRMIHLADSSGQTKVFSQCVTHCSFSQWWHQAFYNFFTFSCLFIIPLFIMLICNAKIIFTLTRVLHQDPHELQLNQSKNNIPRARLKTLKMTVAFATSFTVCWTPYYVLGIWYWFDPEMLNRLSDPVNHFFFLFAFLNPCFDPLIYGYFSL

Row | Compound | Potency [1] | Potency [2] | Potency [3] | Potency [4] | Potency [5] | Potency [6] | Potency [7] | Potency [8] | Potency [9] | Potency [10] | Potency [11] | Potency [12] | Potency [13] | Potency [14] | Potency [15] | Potency [16] | Potency [17] | Potency [18] | Potency [19] | Potency [20]
1 | C1N2CN3CN1CN(C2)C3 | inactive | inactive | inactive | inactive | inactive | inactive | inactive | inactive | inactive | inactive | inactive | inactive | inactive | inactive | inactive | inactive | inactive | inactive | inactive | inactive
2 | CCCCC(CC)COC(=O)/C=C/c1ccc(OC)cc1 (configuration not stated) | inactive | inactive | inactive | inactive | inactive | inactive | inactive | inactive | inactive | inactive | inactive | inactive | inactive | inactive | inactive | inactive | inactive | inactive |  | inactive
3 | O=C(O)CCCC(=O)O | inactive | inactive | inactive | inactive | inactive | inactive | inactive | inactive | inactive | inactive | inactive | inactive | inactive | inactive | inactive | inactive | inactive | inactive | inactive | 
4 | C=C(C)C(=O)OCCCCCCCCCCCC | inactive | inactive | inactive | inactive | inactive | inactive | inactive | inactive | inactive | inactive | inactive | inactive | inactive | inactive | inactive | inactive | inactive | inactive | inactive | 
5 | O=c1cc[nH]c(=S)[nH]1 | inactive | inactive | inactive | inactive | inactive | inactive | inactive | inactive and 793 nM (active) | inactive | inactive | inactive | inactive | inactive | inactive | inactive | inactive | inactive | inactive | inactive | inactive
6 | CC(C)Cc1ccccc1 | inactive | inactive | inactive | inactive | inactive | inactive | inactive | inactive | inactive | inactive | inactive | inactive | inactive | inactive | inactive | inactive | inactive | inactive | inactive | inactive
7 | C=CCNC(N)=S | inactive | inactive | inactive | inactive | inactive | inactive | inactive | inactive | inactive | inactive | inactive | inactive | inactive | inactive | inactive | inactive | inactive | inactive | inactive | inactive
8 | Cn1c([N+](=O)[O-])cnc1COC(N)=O | inactive | inactive | inactive | inactive | inactive | inactive | inactive | inactive | inactive | inactive | inactive | inactive | inactive | inactive | inactive | inactive | inactive | inactive | inactive | inactive
9 | COCCOCCOC | inactive | inactive | inactive | inactive | inactive | inactive | inactive | inactive | inactive | 145 nM (active) and inactive | inactive | inactive | inactive | inactive | inactive | inactive | inactive | inactive | inactive | inactive
10 | O=C(Cl)c1cccc(C(=O)Cl)c1 | inactive | inactive | inactive | inactive | inactive | inactive | inactive | inactive | inactive | inactive | inactive | inactive | inactive | inactive | inactive | inactive | inactive | inactive | inactive | inactive
11 | Cc1cc(=O)[nH]c(C(C)C)n1 | inactive | inactive | inactive | inactive | inactive | inactive | inactive | inactive | inactive | inactive | inactive | inactive | inactive | inactive | inactive | inactive | inactive | inactive | inactive | inactive
12 | Cc1ccc([N+](=O)[O-])c(C)c1 | 2.43 µM (active) and inactive | 1.93 µM (active) and inactive | inactive | inactive | inactive | inactive | inactive | inactive | 18.2 µM (active) and inactive | inactive | inactive | inactive | inactive | inactive | inactive | inactive | inactive | inactive | inactive | inactive
13 | Cc1ccc(C)c(C)c1 | inactive | inactive | inactive | inactive | inactive | inactive | inactive | inactive | inactive | inactive | inactive | inactive | inactive | inactive | inactive | inactive | inactive | inactive | inactive | inactive
14 | Cc1cccc(C)c1O | inactive | inactive | inactive | inactive | inactive | inactive | inactive | inactive | inactive | inactive | inactive | inactive | inactive | inactive | inactive | inactive | inactive | inactive | inactive | inactive
15 | c1ccc2c(c1)ccc1cc3c(ccc4ccccc43)cc12 | inactive | 17 µM (active) and 2.15 µM (active) | inactive | inactive | inactive | inactive | inactive | inactive | inactive | inactive | inactive | inactive | inactive | inactive | inactive | inactive | inactive | inactive | inactive | inactive
